Experimental findings from PubChem BioAssay (EPA / NIEHS) are described below.

Usually AC50 stands for the concentration at which the activity in the assay is half-maximal.

The source holds several records for some structures; these can differ, active in one and inactive in another. Calls of active or inactive are those of the source. The calls were made as follows: active = hit-call score of the fitted dose curve at least 0.9, where 1 is the maximum; inactive = score below 0.9.

Read-out in this assay: Human Leukocyte Antigen - DR isotype (HLADR), HLA-DRA (gene 3122)
Put plainly: BSK_3C_HLADR: BioMAP Diversity Plus: 3C Assay for Human Leukocyte Antigen - DR isotype (HLADR) Biomarker Activity (AID 2283019). The following applies: primary human endothelial cells (HUVEC); actives raise or lower the signal. Here is the method: BSK_3C is a cell-based, multiplexed-readout assay that uses umbilical vein endothelium, a human vascular primary cell, with measurements taken at 24 hours after chemical dosing in a 96-well plate.BSK_3C_HLADR is an assay component measured in the BSK_3C assay. It measures HLA-DR antibody related to regulation of gene expression using ELISA technology.Data from the assay component BSK_3C_HLADR was analyzed into 1 assay endpoint. This assay endpoint, BSK_3C_HLADR, was analyzed with bidirectional fitting relative to DMSO as the negative control and baseline of activity. Using a type of binding reporter, gain or loss-of-signal activity can be used to understand changes in the signaling as they relate to the gene HLA-DRA. Furthermore, this assay endpoint can be referred to as a primary readout, because this assay has produced multiple assay endpoints where this one serves a signaling function. To generalize the intended target to other relatable targets, this assay endpoint is annotated to the cell adhesion molecules intended target family, where the subfamily is MHC Class II.
The levels of cell surface (or secreted, indicated by the prefix "s") biomarker endpoints were measured by ELISA. Overt cytotoxicity to cells in confluent adherent cultures (all systems other than the BT system) was assessed by measuring total protein levels using sulforhodamine B (SRB) staining in parallel cultures at the time of biomarker measurements, indicated as SRB endpoints. For proliferation assays for adherent cell types, individual cell types are cultured at sub-confluence and relative cell numbers quantified by SRB staining at time points optimized for each system (48 h: 3C and CASM3C systems; 72 h: BT and HDF3CGF systems; 96 h: SAg system). SRB was performed by staining cells with 0.1% SRB after fixation with 10% TCA and reading wells at 560 nm.Viability and proliferation of PBMC (T cells) was quantified by Alamar Blue reduction for the SAg and BT systems. For PBMC viability (referred to as PBMC Cytotoxicity within the assay endpoint names), cells were plated (75,000/well in a 96-well plate) and then chemical samples added for 1 h before addition of activators, SEB and TSST-1 (20 ng/mL final concentration each). Cells were incubated for 90 h. Then, Alamar Blue (20 uL/well) (Invitrogen, Cat DAL1100) was added for 6 h, and the plates were read with a fluorescence microplate reader at 546/580 nm (excitation/emission). For PBMC proliferation, cells were plated and activated as above but incubated for only 16 h prior to addition of Alamar Blue. Plates were read after 6 h.
Turning to `OC(O)(C(F)C(O)(O)C(F)(F)F)C(F)(F)F`, the half-maximal activity concentration (AC50) is 17.6 µM (active) and the result was inactive.
As for `NC(N)=O`, the result was inactive.
Consider `COCc1nnc(-c2ccc[n+]([O-])c2)n1-c1c(Cl)c(Cl)cc2[nH]c(=O)c(=O)[nH]c12`, for which the outcome was inactive.
On to `CCc1cccc(CC)c1N`, for which the outcome was inactive.
Still for that read-out and setting: the result for `OCC(CO)(CO)CO` reads “inactive”.
Consider `Cc1nc(-c2ccccn2)ncc1C(=O)Nn1cc(C)c2cc(F)ccc21`, for which the half-maximal activity concentration (AC50) is 20 µM (active).
Still for that read-out and setting: then `Cc1nccn1-c1ccc(Sc2cccc(C3(C(N)=O)CCOCC3)c2)cc1`, with 7.74 µM (active).
Consider `O=C1CN(N=Cc2ccc([N+](=O)[O-])o2)C(=O)N1`, for which the outcome was inactive.
Regarding `Nc1ccn([C@@H]2O[C@H](CO)[C@@H](O)[C@@H]2O)c(=O)n1`, the outcome was inactive.
For the compound `CCc1ccc(O)c(C(C)(C)C)c1`, the AC50 is 30.9 µM (active).
Take `OCCNCCO`: the outcome was inactive.
On to `CC(C)c1nnc2ccc(-c3ocnc3-c3cc(F)ccc3F)cn12`, for which the concentration at half-maximal activity (AC50) was 0.833 µM (active).
With `CCn1nc(C)c2c1C(=O)NCC(c1ccc(O)cc1)=N2`, the outcome was inactive.
Regarding `CC(C)CCCCCCOC(=O)C1CCCCC1C(=O)OCCCCCCC(C)C` (stereo not given), the outcome was inactive.
On to `CCCC(CCC)C(=O)O`, for which the outcome was inactive.
Same read-out and setting: the result for `OC[C@H]1O[C@@H]2O[C@H]3[C@H](O)[C@@H](O)[C@@H](O[C@H]4[C@H](O)[C@@H](O)[C@@H](O[C@H]5[C@H](O)[C@@H](O)[C@@H](O[C@H]6[C@H](O)[C@@H](O)[C@@H](O[C@H]7[C@H](O)[C@@H](O)[C@@H](O[C@H]1[C@H](O)[C@H]2O)O[C@@H]7CO)O[C@@H]6CO)O[C@@H]5CO)O[C@@H]4CO)O[C@@H]3CO` reads “inactive”.
Same read-out and setting: the result for `CCOC(N)=O` reads “inactive”; that for `CCCCCOC(C)=O`, “inactive”; that for `NCC(F)(F)C(F)(F)C(F)(F)C(F)(F)F`, “inactive”.
On the same count and under the same terms, the result for `O=C(Cl)C(F)(F)C(F)(F)C(F)(F)C(=O)Cl` reads “inactive”; that for `c1ccc2ncccc2c1`, “inactive”; that for `CC(=O)c1ccccc1`, “inactive”.
Take `CCCCC(CC)C(=O)OCCOCCOCCOC(=O)C(CC)CCCC` (stereo not given): the outcome was inactive.
As for `Cc1cccc(O)c1C`, the result was inactive.
As for `COc1cc(C(C)C)c2c(c1)S(=O)(=O)N(COc1cc(=O)n3cccc(OCCN4CCCCC4)c3n1)C2=O`, the AC50 is 8.31 µM (active).
`CCCCCCCCN(C)C`: the outcome was inactive.
Still for that read-out and setting: then `c1ccc2cc3ccccc3cc2c1`, with “inactive”; and `Cc1ccc(S(=O)(=O)NC(=O)NN2CCCCCC2)cc1`, with “inactive”; and `O=S(=O)(O)CCC(F)(F)C(F)(F)C(F)(F)C(F)(F)C(F)(F)C(F)(F)F`, with “inactive”.
Same read-out and setting: then `OC[C@H]1O[C@@](CO)(O[C@H]2O[C@H](CO)[C@@H](O)[C@H](O)[C@H]2O)[C@@H](O)[C@@H]1O`, with “inactive”; and `Cn1c(=O)c2[nH]cnc2n(C)c1=O`, with “inactive”.
Regarding `FC(F)=C(F)C(F)(F)C(F)(F)C(F)(F)C(F)(F)C(F)(F)C(F)(F)F`, the outcome was inactive.
Turning to `CCCOc1ccc(S(=O)(=O)N2CCN(CC)CC2)cc1-c1nc2c(CC)n(Cc3ccccn3)nc2c(=O)[nH]1`, the result was inactive.
On the same count and under the same terms, then `CNC(C)=O`, with “inactive”.
In the case of `c1ccc(C(O[C@@H]2CCCN(CCc3ccc4c(c3)OCO4)C2)c2ccccc2)cc1`, the AC50 was 30.8 µM (active).
Consider `CCCCCCCCCC`, for which the outcome was inactive.
Same read-out and setting: the result for `OCc1ccccc1` reads “inactive”; that for `c1ccc2c(c1)-c1cccc3c1c-2cc1ccccc13`, “inactive”; that for `CC[C@H](C)C(=O)O[C@H]1C[C@H](O)C=C2C=C[C@H](C)[C@H](CC[C@@H](O)C[C@@H](O)CC(=O)O)[C@H]21`, “inactive”.
